Data taken from PubChem BioAssay AID1159580 (chemical genetic matrix, 2015).
About 2,000 (36%) of roughly 5,500 compounds were called active. Another 18% or so got no clear call; they are omitted. This is one part of the list. A number with no mark means an inactive call. No stated cut-off is given here; in the data, active means normalized growth mostly below about 0.91 (no sharp cut-off); inconclusive means no clear call, values can overlap the other calls; inactive means mostly above about 0.92.

Experiment: chemical genetic growth profiling, strain panel (AID 1159580);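 further: tested at 20 µM; growth read once vehicle control cultures reached saturation at 30 °C; 1 = growth at the plate median or of vehicle wells; lower values mean less growth of the strain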
Conditions: growth OD

In the case of `CC(=O)O[C@H]1CC[C@@]2(C)C(C[C@@H](OC(C)=O)[C@]3(C)C2CC[C@@]2(C)[C@H](c4ccoc4)OC(=O)[C@H]4O[C@]423)C1(C)C` (stereo partly drawn), the normalized growth (S. cerevisiae deletion strains, locus YJL187C, strain SWE1, hits give low values) is reported as 1, the normalized growth (S. cerevisiae deletion strains, locus YJR066W, strain TOR1, hits give low values) is reported as 0.997 and the normalized growth (S. cerevisiae deletion strains, locus YKL009W, strain mrt4, hits give low values) is reported as 1.47 [resistant] (active). For the same molecule, the normalized growth (S. cerevisiae deletion strains, locus YKL068W, hits give low values) was 1, the normalized growth (S. cerevisiae deletion strains, locus YKL085W, strain MDH1 (second series), hits give low values) was 1.04 and the normalized growth (S. cerevisiae deletion strains, locus YKL085W, strain MDH1, hits give low values) was 1.04. It also gave a normalized growth (S. cerevisiae deletion strains, locus YKL160W, strain elf1, hits give low values) of 1.02, a normalized growth (S. cerevisiae deletion strains, locus YKL190W, strain CNB1, hits give low values) of 1 and a normalized growth (S. cerevisiae deletion strains, locus YKR001C, strain vps1, hits give low values) of 1. For the same molecule, the normalized growth (S. cerevisiae deletion strains, locus YKR026C, strain gcn3, hits give low values) was 0.971, the normalized growth (S. cerevisiae deletion strains, locus YKR091W, strain srl3, hits give low values) was 0.991 and the normalized growth (S. cerevisiae deletion strains, locus YLL001W, strain dnm1, hits give low values) was 0.988. For the same molecule, the normalized growth (S. cerevisiae deletion strains, locus YLL026W, hits give low values) was 0.995, the normalized growth (S. cerevisiae deletion strains, locus YLL041C, strain sdh2, hits give low values) was 0.987 and the normalized growth (S. cerevisiae deletion strains, locus YLR027C, strain aat2, hits give low values) was 1. It also gave a normalized growth (S. cerevisiae deletion strains, locus YLR039C, strain RIC1, hits give low values) of 1.01, a normalized growth (S. cerevisiae deletion strains, locus YLR058C, strain SHM2, hits give low values) of 1.01 and a normalized growth (S. cerevisiae deletion strains, locus YLR102C, strain apc9, hits give low values) of 1.02. The normalized growth (S. cerevisiae deletion strains, locus YLR113W, strain HOG1, hits give low values) was 0.991, the normalized growth (S. cerevisiae deletion strains, locus YLR221C, strain rsa3, hits give low values) was 1.01 and the normalized growth (S. cerevisiae deletion strains, locus YLR258W, strain gsy2, hits give low values) was 0.994. The normalized growth (S. cerevisiae deletion strains, locus YLR262C, strain YPT6 (second series), hits give low values) was 1.05, the normalized growth (S. cerevisiae deletion strains, locus YLR262C, strain YPT6, hits give low values) was 1.1 and the normalized growth (S. cerevisiae deletion strains, locus YLR268W, strain sec22, hits give low values) was 0.999. For the same molecule, the normalized growth (S. cerevisiae deletion strains, locus YLR320W, strain mms22, hits give low values) was 1.01, the normalized growth (S. cerevisiae deletion strains, locus YLR330W, strain CHS5, hits give low values) was 1.01 and the normalized growth (S. cerevisiae deletion strains, locus YLR342W, strain FKS1, hits give low values) was 0.994. For the same molecule, the normalized growth (S. cerevisiae deletion strains, locus YLR357W, strain rsc2, hits give low values) was 0.951, the normalized growth (S. cerevisiae deletion strains, locus YLR370C, strain arc18, hits give low values) was 0.996 and the normalized growth (S. cerevisiae deletion strains, locus YLR371W, strain rom2, hits give low values) was 1.01. It also gave a normalized growth (S. cerevisiae deletion strains, locus YLR384C, strain iki3, hits give low values) of 1, a normalized growth (S. cerevisiae deletion strains, locus YLR418C, strain cdc73, hits give low values) of 1.06 and a normalized growth (S. cerevisiae deletion strains, locus YML016C, strain PPZ1, hits give low values) of 1.02. The normalized growth (S. cerevisiae deletion strains, locus YML032C, strain rad52, hits give low values) was 1.01, the normalized growth (S. cerevisiae deletion strains, locus YML120C, strain ndi1, hits give low values) was 0.989 and the normalized growth (S. cerevisiae deletion strains, locus YML124C, strain tub3, hits give low values) was 1.01. The normalized growth (S. cerevisiae deletion strains, locus YMR058W, strain fet3, hits give low values) was 1, the normalized growth (S. cerevisiae deletion strains, locus YMR078C, strain ctf18, hits give low values) was 1.02 and the normalized growth (S. cerevisiae deletion strains, locus YMR125W, strain sto1, hits give low values) was 0.99. For the same molecule, the normalized growth (S. cerevisiae deletion strains, locus YMR129W, hits give low values) was 0.996, the normalized growth (S. cerevisiae deletion strains, locus YMR205C, strain PFK2, hits give low values) was 0.968 and the normalized growth (S. cerevisiae deletion strains, locus YMR223W, strain ubp8, hits give low values) was 1.03. For the same molecule, the normalized growth (S. cerevisiae deletion strains, locus YMR231W, strain pep5, hits give low values) was 0.994, the normalized growth (S. cerevisiae deletion strains, locus YMR263W, strain SAP30, hits give low values) was 1.02 and the normalized growth (S. cerevisiae deletion strains, locus YMR307W, strain GAS1, hits give low values) was 0.994. It also gave a normalized growth (S. cerevisiae deletion strains, locus YNL067W, strain RPL9B, hits give low values) of 1.05, a normalized growth (S. cerevisiae deletion strains, locus YNL071W, strain lat1, hits give low values) of 1 and a normalized growth (S. cerevisiae deletion strains, locus YNL183C, strain NPR1, hits give low values) of 1. It also gave a normalized growth (S. cerevisiae deletion strains, locus YNL209W, strain ssb2, hits give low values) of 1, a normalized growth (S. cerevisiae deletion strains, locus YNL233W, strain BNI4, hits give low values) of 1.05 and a normalized growth (S. cerevisiae deletion strains, locus YNL248C, strain rpa49, hits give low values) of 1.01. It also gave a normalized growth (S. cerevisiae deletion strains, locus YNL250W, strain rad50, hits give low values) of 1.05, a normalized growth (S. cerevisiae deletion strains, locus YNL271C, strain bni1, hits give low values) of 1.02 and a normalized growth (S. cerevisiae deletion strains, locus YNL298W, strain CLA4, hits give low values) of 1.01. It also gave a normalized growth (S. cerevisiae deletion strains, locus YNL307C, strain MCK1, hits give low values) of 1.02, a normalized growth (S. cerevisiae deletion strains, locus YNL322C, strain KRE1 (second series), hits give low values) of 0.997 and a normalized growth (S. cerevisiae deletion strains, locus YNR049C, strain mso1, hits give low values) of 0.985. It also gave a normalized growth (S. cerevisiae deletion strains, locus YNR052C, strain pop2, hits give low values) of 1.03, a normalized growth (S. cerevisiae deletion strains, locus YOL006C, strain TOP1, hits give low values) of 1.04 and a normalized growth (S. cerevisiae deletion strains, locus YOL012C, strain htz1) of 0.707. For the same molecule, the normalized growth (S. cerevisiae deletion strains, locus YOL147C, strain pex11, hits give low values) was 1.01, the normalized growth (S. cerevisiae deletion strains, locus YOR001W, strain rrp6, hits give low values) was 1.02 and the normalized growth (S. cerevisiae deletion strains, locus YOR061W, strain CKA2, hits give low values) was 1. The normalized growth (S. cerevisiae deletion strains, locus YOR069W, strain VPS5, hits give low values) was 1.01, the normalized growth (S. cerevisiae deletion strains, locus YOR070C, strain gyp1, hits give low values) was 0.997 and the normalized growth (S. cerevisiae deletion strains, locus YOR080W, strain dia2, hits give low values) was 0.996. For the same molecule, the normalized growth (S. cerevisiae deletion strains, locus YOR083W, strain WHI5, hits give low values) was 1.03, the normalized growth (S. cerevisiae deletion strains, locus YOR106W, strain vam3, hits give low values) was 1.03 and the normalized growth (S. cerevisiae deletion strains, locus YOR136W, strain idh2, hits give low values) was 1.02. For the same molecule, the normalized growth (S. cerevisiae deletion strains, locus YOR144C, strain elg1, hits give low values) was 1.01, the normalized growth (S. cerevisiae deletion strains, locus YOR184W, strain ser1, hits give low values) was 1 and the normalized growth (S. cerevisiae deletion strains, locus YOR231W, strain MKK1, hits give low values) was 1.02. The normalized growth (S. cerevisiae deletion strains, locus YOR265W, strain rbl2, hits give low values) was 1, the normalized growth (S. cerevisiae deletion strains, locus YOR270C, strain vph1, hits give low values) was 1.01 and the normalized growth (S. cerevisiae deletion strains, locus YOR290C, strain snf2, hits give low values) was 0.942. It also gave a normalized growth (S. cerevisiae deletion strains, locus YOR316C, strain cot1, hits give low values) of 1.01, a normalized growth (S. cerevisiae deletion strains, locus YPL051W, strain arl3, hits give low values) of 1.03 and a normalized growth (S. cerevisiae deletion strains, locus YPL078C, strain atp4, hits give low values) of 1.02. For the same molecule, the normalized growth (S. cerevisiae deletion strains, locus YPL106C, strain sse1, hits give low values) was 0.981, the normalized growth (S. cerevisiae deletion strains, locus YPL240C, strain hsp82, hits give low values) was 1 and the normalized growth (S. cerevisiae deletion strains, locus YPL241C, strain CIN2, hits give low values) was 1. It also gave a normalized growth (S. cerevisiae deletion strains, locus YPL256C, strain CLN2, hits give low values) of 1.05, a normalized growth (S. cerevisiae deletion strains, locus YPR119W, strain clb2, hits give low values) of 1.01 and a normalized growth (S. cerevisiae deletion strains, locus YPR141C, strain kar3, hits give low values) of 1.02. For the same molecule, the normalized growth (S. cerevisiae deletion strains, locus YPR163C, strain tif3, hits give low values) was 1.02, the normalized growth (S. cerevisiae deletion strains, locus YPR167C, strain met16, hits give low values) was 1.01 and the normalized growth (S. cerevisiae deletion strains, strain wtn01, hits give low values) was 1.02. It also gave a normalized growth (S. cerevisiae strains, strain wild type, hits give low values) of 1.02.
